Test [1] deals with Nuclear receptor subfamily 1 group I member 3 (Homo sapiens) (UniProt Q14994). Briefly: Primary qHTS for agonist of constitutive androstane receptor (CAR) against the NCATS DSHEA and TCM libraries (AID 1794839).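 Further: HepG2 cells expressing human CAR with a CYP2B6 reporter plus PK11195 antagonist; luciferase reporter luminescence read with ONE-Glo; 0% is about no effect.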 In outline: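 Concentration–response screen in HepG2-CYP2B6-hCAR cells under 0.75 µM PK11195; 24 h exposure; luminescent reporter signal with multiplexed fluorescent viability.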
Nuclear receptor subfamily 1 group I member 3 (Homo sapiens), sequence (Q14994 whole entry, looked up): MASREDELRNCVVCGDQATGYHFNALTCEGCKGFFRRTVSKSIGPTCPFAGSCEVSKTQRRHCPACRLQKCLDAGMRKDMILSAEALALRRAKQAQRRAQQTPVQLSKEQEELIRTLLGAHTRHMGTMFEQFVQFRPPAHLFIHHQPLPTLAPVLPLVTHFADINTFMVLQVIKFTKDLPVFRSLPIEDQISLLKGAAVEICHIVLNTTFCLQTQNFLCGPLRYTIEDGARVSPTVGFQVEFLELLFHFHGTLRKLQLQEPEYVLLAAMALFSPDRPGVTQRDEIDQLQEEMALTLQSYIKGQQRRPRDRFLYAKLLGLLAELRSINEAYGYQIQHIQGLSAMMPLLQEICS
(Quantitative high-throughput screening tests each substance at several concentrations.)

Test [2] is described as follows: AP1 Signaling Pathway (AID 357; active means well fitted curve in either direction with a large enough effect, not every such curve was filed as active;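 further: ME-180 reporter cells stimulated with EGF at its EC50 level; on the % scale 0 is the no-effect control and ±100 the full control effect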). The conditions noted are these: ME-180 (cervical carcinoma) AP-1-bla reporter, EGF-induced, beta-lactamase ratio, 5 h; at 7.69 µM (top of the series) unless noted. The essentials: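 A ratiometric CCF4 readout (405 nm excitation; 460 and 530 nm emission) quantified AP-1-driven beta-lactamase in ME-180 cells after 5 h with compound and EC50 EGF; AC50 values were derived for activators and inhibitors.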

The target of test [3] is Cytochrome P450 1A2 (Homo sapiens) (UniProt P05177). Nature of the test: p450-cyp1a2 (AID 410; calls by dose curve; further: potency means the concentration at half of the fitted maximal effect). The essentials: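 20nM CYP1A2, 100uM Luciferin-ME (=Km), 100mM KPO4; cpd 10 min RT; +NADPH regen, 60 min RT; stop/detect 20 min; luminescence. Normalized to furafylline 57 uM = full inhibition.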
Cytochrome P450 1A2 (Homo sapiens), sequence (P05177 whole entry, looked up): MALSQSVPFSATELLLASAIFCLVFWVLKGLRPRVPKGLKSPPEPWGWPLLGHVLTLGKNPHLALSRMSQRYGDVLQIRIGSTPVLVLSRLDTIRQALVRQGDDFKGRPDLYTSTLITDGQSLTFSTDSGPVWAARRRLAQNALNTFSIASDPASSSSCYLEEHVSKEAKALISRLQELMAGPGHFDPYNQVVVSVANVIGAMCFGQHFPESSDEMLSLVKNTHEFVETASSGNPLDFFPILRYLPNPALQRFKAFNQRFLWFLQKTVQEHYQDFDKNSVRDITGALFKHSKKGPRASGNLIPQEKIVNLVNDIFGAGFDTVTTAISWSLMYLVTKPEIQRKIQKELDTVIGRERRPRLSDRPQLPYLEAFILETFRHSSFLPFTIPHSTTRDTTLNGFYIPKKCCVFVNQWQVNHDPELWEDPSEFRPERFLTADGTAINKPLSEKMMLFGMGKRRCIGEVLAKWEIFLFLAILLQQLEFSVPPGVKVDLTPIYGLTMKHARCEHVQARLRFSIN
For test [4], the target named is 3',5'-cyclic-AMP phosphodiesterase 4B (Homo sapiens) (UniProt Q07343). Nature of the test: qHTS Assay for Inhibitors of PDE-IV (AID 607; active means well fitted activation curve with a large enough effect in the main read-out, with a control signal flat, not every such curve was filed as active; further: % of control where 0% means no effect). In outline: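 ACTOne HEK293 cells carry a modified cAMP-gated CNG channel and express endogenous PDE4; plated 1000 cells/well, compounds up to 22.9 uM final. Membrane-potential dye fluorescence (ex 535/em 590) was read; parental cells received 10 uM forskolin + 100 uM RO 20-1724.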
3',5'-cyclic-AMP phosphodiesterase 4B (Homo sapiens), sequence (Q07343 whole entry, looked up): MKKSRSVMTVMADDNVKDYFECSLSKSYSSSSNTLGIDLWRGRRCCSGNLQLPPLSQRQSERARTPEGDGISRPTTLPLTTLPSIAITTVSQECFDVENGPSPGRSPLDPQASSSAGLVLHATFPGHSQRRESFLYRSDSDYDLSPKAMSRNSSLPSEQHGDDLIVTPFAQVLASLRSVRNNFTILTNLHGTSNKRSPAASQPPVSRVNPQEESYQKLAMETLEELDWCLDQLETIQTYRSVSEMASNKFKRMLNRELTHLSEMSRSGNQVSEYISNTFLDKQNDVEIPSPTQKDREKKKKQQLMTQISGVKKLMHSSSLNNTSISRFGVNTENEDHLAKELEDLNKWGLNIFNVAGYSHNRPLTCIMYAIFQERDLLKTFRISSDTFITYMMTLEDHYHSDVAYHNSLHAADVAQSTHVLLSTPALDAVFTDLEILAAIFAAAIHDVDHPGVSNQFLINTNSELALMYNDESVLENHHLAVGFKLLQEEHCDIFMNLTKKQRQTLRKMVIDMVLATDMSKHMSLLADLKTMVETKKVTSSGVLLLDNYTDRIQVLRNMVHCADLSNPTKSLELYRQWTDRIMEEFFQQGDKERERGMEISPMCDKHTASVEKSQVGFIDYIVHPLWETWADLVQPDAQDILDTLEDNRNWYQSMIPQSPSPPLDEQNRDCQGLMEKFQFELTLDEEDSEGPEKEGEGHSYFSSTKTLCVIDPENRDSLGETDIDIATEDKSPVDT

Test [5] has as its target Cytochrome P450 3A4 (Homo sapiens) (UniProt P08684). Briefly: qHTS Assay for Activators of Cytochrome P450 3A4 (AID 885). Further: nearly all actives have a fitted effect of over 65% in size. The essentials:
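CYP3A4 activity: Luciferin-PPXE O-dealkylation, 25uM substrate, 200mM KPO4, RT throughout. Read-out is luciferase luminescence; higher values reflect activation.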

Test [6] addresses Dual specificity protein kinase CLK4 (Homo sapiens) (UniProt Q9HAZ1). Nature of the test: qHTS Assay for Inhibitors of CDC-like Kinase 4 (ADP-Glo Assay) (AID 1771). Further: nearly all actives have a fitted effect of over 70% in size. Further: potency means the concentration at half of the fitted maximal effect. In outline:
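25 nM Clk4, 100 uM RS peptide, 1 uM ATP (final); 2 mM MgCl2, 0.5 mM EGTA, 2.5 mM DTT, 0.01% Triton X-100; 1 hr RT. ADP-Glo readout: ATP depletion 45 min, conversion/luciferase 30 min, luminescence.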

Test [7] has the same target. Nature of the test: qHTS Assay for Inhibitors of CDC-like Kinase 4 (ADP-FP Assay) (AID 1795).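 Further: recombinant human CLK4 phosphorylating RS repeat peptide at 1 µM ATP; on the % scale 0 is the no-effect control and ±100 the full control effect; nearly all actives have a fitted effect of over 60% in size.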 In outline:
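Kinase activity was followed as ADP output, converted from fluorescence polarization with a calibration curve. Reactions ran one hour at low ATP (1 uM) with RS peptide substrate.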

For test [8], the target named is Cytochrome P450 3A4 (Homo sapiens) (UniProt P08684). Nature of the test: qHTS Assay for Inhibitors and Substrates of Cytochrome P450 3A4 (AID 884). Further: nearly all actives have a fitted effect of over 50% in size. Further: potency means the concentration at half of the fitted maximal effect. In outline: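 Luminescent readout of luciferin produced by CYP3A4 (20 nM) dealkylation of Luciferin-PPXE, 25 uM (its KM). NADPH-driven reaction ran 60 min at RT after 10 min compound preincubation; data scaled to 57 uM ketoconazole as 100% inhibition.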
Cytochrome P450 3A4 (Homo sapiens), sequence (P08684 whole entry, looked up): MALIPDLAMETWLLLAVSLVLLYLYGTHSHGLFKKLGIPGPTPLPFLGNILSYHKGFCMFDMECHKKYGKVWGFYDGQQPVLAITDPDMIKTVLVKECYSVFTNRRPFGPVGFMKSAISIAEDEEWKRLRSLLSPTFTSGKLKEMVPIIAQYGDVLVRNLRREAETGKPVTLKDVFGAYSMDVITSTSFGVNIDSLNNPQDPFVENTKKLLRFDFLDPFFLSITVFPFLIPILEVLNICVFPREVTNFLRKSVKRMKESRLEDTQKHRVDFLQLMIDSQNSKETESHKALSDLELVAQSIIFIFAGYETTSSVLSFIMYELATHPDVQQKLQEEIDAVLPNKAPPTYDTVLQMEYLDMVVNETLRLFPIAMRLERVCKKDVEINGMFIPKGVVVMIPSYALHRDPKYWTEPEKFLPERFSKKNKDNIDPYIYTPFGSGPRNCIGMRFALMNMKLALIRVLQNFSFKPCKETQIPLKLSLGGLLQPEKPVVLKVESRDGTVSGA

Test [9] in a line: NFAT Signaling Pathway (AID 444; active means well fitted curve in either direction with a large enough effect, not every such curve was filed as active;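 further: carbachol stimulus at about its EC50 of 1 µM final; on the % scale 0 is the no-effect control and ±100 the full control effect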). The conditions noted are these: Jurkat NFAT-bla M1, carbachol, beta-lactamase ratio, 5 h; at 7.69 µM (top of the series) unless noted. The essentials:
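Jurkat cells with NFAT-driven β-lactamase reporter and co-expressed M1 receptor, stimulated with carbachol (final 1 uM, ~EC50), compound titration, 5 h at 37 °C. CCF4 loaded 1 h at RT; 460/530 nm ratio gave %activity and AC50.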

Test [10] has as its target Lysosomal acid glucosylceramidase (Homo sapiens) (UniProt P04062). Briefly: Glucocerebrosidase-p2 (AID 348; in the data active means potency below about 10 µM; further: potency means the concentration at half of the fitted maximal effect). To be noted: purified GBA, blue fluorogenic substrate, 40 min. The essentials: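 Normal human glucocerebrosidase (0.2 nM) with blue fluorogenic substrate (80 uM final) in citrate/phosphate pH 5.9 with 10mM sodium taurocholate, 0.01% tween-20; 40 min RT, NaOH/glycine stop; fluorescence Ex 365/Em 440; AC50 from a titration from 0.6 nM upwards.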

For test [11], the target named is Cytochrome P450 2C19 (Homo sapiens) (UniProt P33261). Briefly: qHTS Assay for Inhibitors and Substrates of Cytochrome P450 2C19 (AID 899). Further: potency means the concentration at half of the fitted maximal effect; nearly all actives have a fitted effect of over 60% in size. The essentials:
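Luminescent read-out of luciferin formed from Luciferin-H EGE (10uM, equal to KM). Enzyme 5nM in 50mM KPO4; compound added, 10 min at 37C, then NADPH regenerating system for 60 min at 37C. Full inhibition defined by 57uM ketoconazole.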

The target of test [12] is Glutathione peroxidase 1 (Homo sapiens) (UniProt P07203). Nature of the test: Primary qHTS Assay for Inhibitors of Recombinant Selenoprotein Glutathione Peroxidase 1 (GPX1) (AID 1845191). Further: nearly all actives have a fitted effect of over 65% in size. In outline:
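GR-coupled readout: NADPH consumption tracked by fluorescence, ex 340/em 450 nm, at t=0 and after 15 min at RT. Final mix 10 nM GPX1, 1 mM GSH, 0.5 mM CHP, 0.5 mM NADPH, 100 nM GR, 0.01% BSA, following 30 min enzyme–compound preincubation.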

Test [13] has as its target Phospholipid hydroperoxide glutathione peroxidase GPX4 (Homo sapiens) (UniProt P36969). Nature of the test: Primary qHTS Assay for Inhibitors of Recombinant Selenoprotein Glutathione Peroxidase 4 (GPX4) (AID 1845192). Further: on the % scale 0 is the no-effect control and ±100 the full control effect; nearly all actives have a fitted effect of over 65% in size. In outline: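 Steps: GPX4 plus compound, 30 min RT; add GR/GSH/NADPH master mix; start with cumene hydroperoxide; read 340/450 nm fluorescence at 0 and 15 min. Finals were 200 nM GPX4, 1 mM GSH, 0.5 mM CHP, 0.5 mM NADPH, 100 nM GR.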

Test [14] can be described thus: Cell Viability - Hek293 (AID 427;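 active means compounds whose dose-response curve shows a full or clear partial loss of cell viability, called from curve shape rather than a numeric limit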;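 further: potency means the concentration at half of the fitted maximal effect; cells exposed to compound for 40 hours at 37 °C before reading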). To be noted: qHTS. The essentials: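 Luminescent ATP read-out (CellTiter-Glo, 20 min RT) after 40 hr compound exposure at 37 °C in complete medium. Signal normalized to DMSO (basal) and 100 uM tamoxifen (100% inhibition); concentration-response fitted with the standard Hill equation to give AC50.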
Test [15] can be described thus: qHTS Assay for Identification of Small Molecule Inducers of Hypoxia Response (AID 2120; active means well fitted curve in the direction sought with a large enough effect in the signal ratio, with a control signal flat, not every such curve was filed as active; the % refers to the signal ratio; further: 0% is about no effect). In outline: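 Read-out: CCF4 FRET emission ratio 460nm/530nm (excitation 405nm), converted to %Activity, with AC50 fitted across a compound titration. ME-180 cells carried an HRE-driven beta-lactamase reporter; compound exposure 17 h, 37 degrees C.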
Test [16] is described as follows: qHTS assay for small molecule antagonists of retinoid X receptor alpha signaling (AID 588546; active means well fitted inhibition curve with a large enough effect in the signal ratio, with a control signal flat, not every such curve was filed as active; the % refers to the signal ratio;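 further: cells stimulated with 9-cis-retinoic acid as agonist; on the % scale 0 is the no-effect control and ±100 the full control effect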). To be noted: HEK293T RXRa-UAS-bla, beta-lactamase ratio, antagonist mode; measured here: W530 green channel, cytotoxicity proxy. The essentials: (§1)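 Beta-lactamase reporter inhibition, read as CCF4 fluorescence ratio (ex 405, em 460/530 nm) after 2 h at RT. HEK293T UAS-bla cells, 2500/well, were stimulated with 9-cis-RA at 500 or 100 nM final alongside test compound for 18 h at 37 C.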

For test [17], the target named is Retinoic acid receptor RXR-alpha (Homo sapiens) (UniProt P19793). Described as above. The conditions noted are these: HEK293T RXRa-UAS-bla, beta-lactamase ratio, antagonist mode. In outline: as §1
Retinoic acid receptor RXR-alpha (Homo sapiens), sequence (P19793 whole entry, looked up): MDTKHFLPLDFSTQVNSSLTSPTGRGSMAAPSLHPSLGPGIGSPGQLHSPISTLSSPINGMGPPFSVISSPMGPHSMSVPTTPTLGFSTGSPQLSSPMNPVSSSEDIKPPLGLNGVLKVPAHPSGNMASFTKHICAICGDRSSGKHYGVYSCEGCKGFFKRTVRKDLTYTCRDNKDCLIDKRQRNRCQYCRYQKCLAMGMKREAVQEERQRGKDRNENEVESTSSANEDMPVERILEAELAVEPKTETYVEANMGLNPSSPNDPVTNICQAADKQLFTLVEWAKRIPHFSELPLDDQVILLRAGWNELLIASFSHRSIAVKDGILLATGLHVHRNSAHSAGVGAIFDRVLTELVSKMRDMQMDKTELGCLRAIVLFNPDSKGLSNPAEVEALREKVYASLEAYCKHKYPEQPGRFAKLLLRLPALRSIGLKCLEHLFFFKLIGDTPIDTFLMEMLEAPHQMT
Test [18] is described as follows: qHTS assay for environmental chemicals that activate the Aryl hydrocarbon Receptor (AhR) signaling pathway (AID 651777). Further: % of control where 0% means no effect; nearly all actives have a fitted effect of over 15% in size. To be noted: 1A2-DRE human hepatoma cells, luciferase, 24 h; activation: stronger effect = higher value. In outline:
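Quantitative HTS in stably transfected human liver-derived cells whose luciferase gene sits downstream of the CYP1A2 promoter and dioxin response element. After 24 hr exposure at 37 C, One-Glo luminescence was measured.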

The nature of test [19]: qHTS assay for small molecule agonists of the antioxidant response element (ARE) signaling pathway measured by Nrf2-dependant transcriptional activity - cell viability counter screen (AID 720653; active means well fitted curve in the direction sought with a large enough effect in the repeat runs; an effect the other way counts as inactive or inconclusive; further: on the % scale 0 is the no-effect control and ±100 the full control effect). The conditions noted are these: ARE-bla HepG2 viability, CellTiter-Glo ATP luminescence, 16 h; max response: stronger effect = lower value. The essentials: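 ARE-bla HepG2 cells treated with compounds for 16 h at 37C; this counter screen measures viability as intracellular ATP by CellTiter-Glo luminescence after 30 min at room temperature.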

Test [20] can be described thus: qHTS assay for cell viability of the p53RE-bla HCT-116 cell line (AID 743292). Further: on the % scale 0 is the no-effect control and ±100 the full control effect; nearly all actives have a fitted effect of over 55% in size. In outline:
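Viability of compound-treated p53RE-bla HCT-116 cells is taken from ATP-dependent luciferase luminescence. Treatment lasts 16 h at 37 C after a 5 h settling period; detection follows 30 min at room temperature.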

“And” between values parts separate entries of the source, which are not always exact repeats. Identical values can stand only once. Inconclusive results are not listed. The source made the active and inactive calls. Unless noted, the call rests on the fitted dose curve; in most records, active means well fitted curve in the direction sought with a large enough effect; inconclusive means small, poorly fitted or top-dose-only effect, or another doubt; inactive means no such curve, though single readings can be large; an effect the other way counts as inactive or inconclusive.

Dual specificity protein kinase CLK4 (Homo sapiens), sequence (Q9HAZ1 whole entry, looked up): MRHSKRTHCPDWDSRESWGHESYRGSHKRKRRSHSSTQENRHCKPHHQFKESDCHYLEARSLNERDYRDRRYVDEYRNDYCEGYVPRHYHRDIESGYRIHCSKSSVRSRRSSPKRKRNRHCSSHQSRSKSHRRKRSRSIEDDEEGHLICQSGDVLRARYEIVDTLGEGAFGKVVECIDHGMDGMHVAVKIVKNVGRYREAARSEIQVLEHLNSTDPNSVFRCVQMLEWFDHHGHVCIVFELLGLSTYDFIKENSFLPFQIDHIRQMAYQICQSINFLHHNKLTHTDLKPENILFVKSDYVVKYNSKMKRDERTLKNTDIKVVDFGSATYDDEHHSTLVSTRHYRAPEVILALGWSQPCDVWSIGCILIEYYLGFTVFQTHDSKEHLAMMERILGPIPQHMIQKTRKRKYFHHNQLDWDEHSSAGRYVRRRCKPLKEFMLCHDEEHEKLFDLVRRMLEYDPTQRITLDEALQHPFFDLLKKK
Lysosomal acid glucosylceramidase (Homo sapiens), sequence (P04062 whole entry, looked up): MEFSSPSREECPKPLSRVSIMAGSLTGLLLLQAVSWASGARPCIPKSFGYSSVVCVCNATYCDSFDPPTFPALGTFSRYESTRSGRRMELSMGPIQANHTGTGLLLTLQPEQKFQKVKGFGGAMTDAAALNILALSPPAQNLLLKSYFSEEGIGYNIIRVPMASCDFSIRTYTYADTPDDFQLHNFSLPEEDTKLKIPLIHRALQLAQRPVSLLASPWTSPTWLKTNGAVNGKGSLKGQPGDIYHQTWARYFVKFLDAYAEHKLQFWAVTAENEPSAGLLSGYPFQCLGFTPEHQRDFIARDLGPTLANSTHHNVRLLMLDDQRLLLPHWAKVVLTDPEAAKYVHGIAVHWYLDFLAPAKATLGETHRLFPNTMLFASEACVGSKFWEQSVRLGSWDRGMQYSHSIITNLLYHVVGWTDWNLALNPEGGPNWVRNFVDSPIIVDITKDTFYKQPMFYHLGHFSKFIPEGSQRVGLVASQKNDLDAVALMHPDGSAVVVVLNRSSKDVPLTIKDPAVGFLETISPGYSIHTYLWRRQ
Cytochrome P450 2C19 (Homo sapiens), sequence (P33261 whole entry, looked up): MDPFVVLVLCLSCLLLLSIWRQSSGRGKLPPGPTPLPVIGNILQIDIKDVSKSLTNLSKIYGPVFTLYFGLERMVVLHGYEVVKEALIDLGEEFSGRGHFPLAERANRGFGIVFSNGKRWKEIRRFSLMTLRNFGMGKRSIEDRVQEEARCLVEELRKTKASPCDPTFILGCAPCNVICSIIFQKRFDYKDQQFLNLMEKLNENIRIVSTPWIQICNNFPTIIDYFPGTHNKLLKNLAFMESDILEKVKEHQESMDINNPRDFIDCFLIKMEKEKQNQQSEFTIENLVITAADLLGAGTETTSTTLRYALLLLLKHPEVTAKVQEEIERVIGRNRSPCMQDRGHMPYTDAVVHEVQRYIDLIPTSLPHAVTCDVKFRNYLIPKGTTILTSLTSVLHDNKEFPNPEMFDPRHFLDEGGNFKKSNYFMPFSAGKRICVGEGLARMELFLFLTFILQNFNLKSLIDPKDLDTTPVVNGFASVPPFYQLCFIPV
Glutathione peroxidase 1 (Homo sapiens), sequence (P07203 whole entry, looked up): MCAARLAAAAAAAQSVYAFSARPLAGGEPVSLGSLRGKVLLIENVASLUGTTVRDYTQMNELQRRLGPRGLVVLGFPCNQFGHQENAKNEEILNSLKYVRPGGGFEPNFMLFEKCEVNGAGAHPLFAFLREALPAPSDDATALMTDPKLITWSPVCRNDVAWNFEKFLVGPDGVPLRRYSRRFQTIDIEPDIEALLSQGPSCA
Phospholipid hydroperoxide glutathione peroxidase GPX4 (Homo sapiens), sequence (P36969 whole entry, looked up): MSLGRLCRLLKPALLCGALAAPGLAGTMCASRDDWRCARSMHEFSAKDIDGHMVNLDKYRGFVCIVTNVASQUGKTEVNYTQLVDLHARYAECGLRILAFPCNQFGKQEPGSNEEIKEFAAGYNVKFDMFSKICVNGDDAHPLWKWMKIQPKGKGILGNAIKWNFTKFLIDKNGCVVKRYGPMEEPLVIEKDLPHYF

On to `C[C@@H]1O[C@@H](OC[C@H]2OC(Oc3c(-c4ccc(O)c(O)c4)oc4cc(O)cc(O)c4c3=O)[C@H](O)[C@@H](O)[C@@H]2O)[C@H](O)[C@H](O)[C@H]1O` (stereo partly specified), for which the Potency entry in test [1] was “inactive”.

In the case of `CN(CC(=O)O)C(=N)N`, in [1], the Potency result is “inactive”.

Consider `CCCCCCC/C=C/C(=O)CCc1ccc(O)c(OC)c1`, for which the Potency result in [1] was “inactive”.

`COc1ccc(-c2nc3cnc(Oc4cccc(Cl)c4)nc3n(C[C@H]3CCCO3)c2=O)cc1`: in [2], the activity change, negative = inhibition is -13.7% (inactive). In test [3], the Potency was 5.01 µM (active). For the same molecule, the Potency result in test [4], in [6] and in test [7] was “inactive” throughout. The call in test [5] was inactive.

For `N#Cc1cccc(-c2ccc3ncnc(NCc4cccs4)c3c2)c1`, the Potency is 0.1 µM (active) in [3], 3.16 µM (active) in test [8] and 8.91 µM (active) in test [6]. Also, in test [4], the Potency entry is “inactive”. In addition, the result in test [5] was inactive.

Take `COc1ccccc1CNc1nc(-c2ccoc2)nc2ccccc12`: the figures for the activity change, negative = inhibition in test [2] and in [9] were 7.68% (inactive) and -19.8% (inactive), respectively. For the same molecule, the Potency result in test [6] and in [7] was “inactive” each time.

Consider `COc1ccc2[nH]cc(CCNc3cc(-c4ccccc4OC)ncn3)c2c1`, for which the Potency was > 11.4 µM (inactive) in [10], 1.58 µM (active) in [3], 3.16 µM (active) in test [11] and 25.1 µM (active) in test [6]. Further, in test [9], the activity change, negative = inhibition was -7.55% (inactive). In addition, the Potency entry in [4] was “inactive”. The molecule was called inactive in test [5].

For the molecule `CN(C)c1nc(-c2cccc(C#N)c2)nc2ccccc12`, the Potency in test [10] is > 11.4 µM (inactive); in [6], 15.8 µM (active). For the same molecule, the activity change, negative = inhibition in test [2] is 2.42% (inactive).

Consider `CC1(C)C2CCC1(C)C(O)C2` (stereo unspecified), for which the Potency result in [1], in test [12] and in test [13] was “inactive” throughout.

For `OCCc1ccc(O)cc1`, the Potency result in test [1] is “inactive”.

As to `C=C1C[C@]23CC[C@H]4[C@@](C)(CCC[C@@]4(C)C(=O)O)[C@@H]2CC[C@@]1(O[C@@H]1O[C@H](CO)[C@@H](O)[C@H](O)[C@H]1O[C@@H]1O[C@H](CO)[C@@H](O)[C@H](O)[C@H]1O)C3`, the Potency entry in [1] is “inactive”.

As for `COc1ccccc1CNc1cc(-c2cccnc2)ncn1`, the Potency in [10] is > 11.4 µM (inactive); in test [3], 1 µM (active); in test [8], 0.631 µM (active); in test [6] it was 31.6 µM (active). In addition, the activity change, negative = inhibition was -4.39% (inactive) in test [2] and -5.01% (inactive) in test [9]. For the same molecule, the Potency entry in test [4] was “inactive”. Moreover, the molecule was classed as inactive in [5].

As to `O=C(O)c1ccccc1`, the Potency in [14] is > 92 µM (inactive). Moreover, the Potency entry in test [8], in test [20] and in test [1] was “inactive” in each case. In addition, the result in test [15] was inactive. Moreover, the max response was -4.31% in [16], -3.53% (inactive) in test [17] and 1.2% (inactive) in test [19]. Besides, the activation in [18] is 2.1% (inactive).

On to `COc1ccc2[nH]cc(CCNc3ncncc3-c3ccccc3C)c2c1`, for which the Potency in [10] was > 11.4 µM (inactive); in test [3], 0.631 µM (active); in [8], 0.316 µM (active); in test [11], 0.0501 µM (active); in test [6], 28.2 µM (active). In test [9], the activity change, negative = inhibition was 7.13% (inactive). In addition, the Potency entry in test [4] was “inactive”. Besides, in [5], the result was inactive.

With `CCCCCCCCCCCCCC(=O)O`, in test [14], the Potency was > 92 µM (inactive). Also, the Potency entry in [8], in [20] and in [1] was “inactive” throughout. Moreover, the outcome in test [15] was inactive. Further, the max response in test [16] is 9.83% and 0.375%; in test [17] it was -6.83% (inactive) and -2.87% (inactive); in test [19] it was 1.31% (inactive) and -9.4% (inactive). In addition, the activation in test [18] was -0.758% (inactive) and 0.233% (inactive).

For the molecule `COc1ccc2[nH]cc(CCNc3ncncc3-c3cccc(C#N)c3)c2c1`, the activity change, negative = inhibition in [2] is -18.6% (inactive); in [9] it was -10.2% (inactive). Also, the Potency result in test [4] is “inactive”. Moreover, the Potency in test [6] was 25.1 µM (active).

The record behind these values is PubChem BioAssay (NCATS).
